# Experimental data reported in PubChem BioAssay AID1851 (National Center for Advancing Translational Sciences (NCATS), 2009).
# Among all 16,000 compounds or so, about 5,800 (36%) were called active. Inconclusive results (about 23%) are left out. The list shows a part of the results. Values without a mark were called inactive. Calls come from the whole dose curve; as a rule, active = well fitted curve in the direction sought with a large enough effect; inconclusive = small, poorly fitted or top-dose-only effect, or effect the other way; inactive = no such curve, though single readings can be large or run the other way.
# Molecular target: Cytochrome P450 2C19 (Homo sapiens) (UniProt P33261)
# Experiment: Cytochrome panel assay with activity outcomes
# Conditions: recombinant CYP, pro-luciferin dealkylation, luminescence, p450-cyp2c19; series mostly up to 57.1 µM
# % is set by controls: 0 for no effect and ±100 for the full control effect.
# Sequence of Cytochrome P450 2C19 (Homo sapiens) (P33261 whole entry, looked up): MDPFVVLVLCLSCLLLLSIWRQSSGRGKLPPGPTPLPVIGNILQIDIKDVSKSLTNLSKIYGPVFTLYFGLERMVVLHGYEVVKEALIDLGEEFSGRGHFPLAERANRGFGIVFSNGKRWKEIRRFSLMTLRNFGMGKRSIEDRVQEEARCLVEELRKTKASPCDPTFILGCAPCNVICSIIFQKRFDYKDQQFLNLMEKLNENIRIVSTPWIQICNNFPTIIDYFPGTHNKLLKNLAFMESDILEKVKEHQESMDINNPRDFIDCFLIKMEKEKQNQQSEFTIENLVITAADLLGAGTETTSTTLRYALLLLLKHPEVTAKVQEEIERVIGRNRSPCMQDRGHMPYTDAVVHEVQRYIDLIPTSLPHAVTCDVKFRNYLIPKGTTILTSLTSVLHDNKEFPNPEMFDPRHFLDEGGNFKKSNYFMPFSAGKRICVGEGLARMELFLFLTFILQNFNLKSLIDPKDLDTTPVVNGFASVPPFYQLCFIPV
SMILES,AC50,"activity, negative = inhibition"
O=c1ncn(-c2ccccc2F)c2ncccc12,inactive,
c1nc(NCCc2cnc[nH]2)c2[nH]cnc2n1,,-12.5% [at 11.4 µM]
CCn1cc(C(=O)O)c(=O)c2cc(F)c(N3CCN[C@@H](C)C3)c(F)c21,inactive,
O=C(O)[C@H](CCc1ccccn1)c1ccccc1,,9.85% [at 11.4 µM]
Nc1cc(=O)nc(SCC(=O)Nc2cccc3ccccc23)n1CCc1ccccc1,14.1 µM (active),
CCCC(=O)Nc1nnc(CCN2CCCCC2)s1,inactive,
NCCC(=O)O,inactive,
COC(=O)Nc1nc2ccc(C(=O)c3cccs3)cc2[nH]1,inactive,
CC(C(=O)NC1CCCC1)N(C(=O)c1snc(C(N)=O)c1N)c1ccc2c(c1)OCCO2 (centres undefined),15.8 µM (active),
C[C@]1(OC(=O)/C=C\c2ccccc2)C[C@@H](O)[C@@]2(O)C=CO[C@@H](O[C@H]3O[C@@H](CO)[C@@H](O)[C@@H](O)[C@@H]3O)[C@H]21,inactive,
Clc1cccc(C=NC=Nc2cccc(Cl)c2)c1,10 µM (active),
CC(=O)Nc1ccc(S(=O)(=O)NCC2CCC(C(=O)NCCC(C)C)CC2)cc1 (centres undefined),31.6 µM (active),
O=c1c(-c2cccs2)nc2cnc(N3CCOCC3)nc2n1-c1ccccc1,inactive,
O=c1c(-c2cccs2)nc2cncnc2n1Cc1ccccc1,1 µM (active),
CCOC(=O)N1CCN(C(=O)CNCc2cccs2)CC1,inactive,
COC(=O)CSc1nc(C)cc(C(F)(F)F)c1C#N,25.1 µM (active),
CC1CC2=C(NC(=S)NC2c2ccc(F)cc2)/C(=C/c2ccc(F)cc2)C1 (centres undefined),3.55 µM (active),
CC(C)(C)c1ccc(O)c(CN(Cc2cc(C(C)(C)C)ccc2O)C2CCCCC2)c1,1.58 µM (active),
COc1ccc(C(=O)N2CCC3(CC2)CCN(c2ccncc2)CC3)cc1,inactive,
Cc1ccccc1C(=O)c1c[nH]c(C(=O)NCC2CCCO2)c1 (centres undefined),1 µM (active),
O=C(c1cccc(F)c1)N1CCC[C@@]2(CCN(C(c3ccccc3)c3ccccc3)C2)C1,inactive,
CN1CCN(c2ncc3ncc(=O)n(Cc4cccs4)c3n2)CC1,inactive,
Cc1nn(C(=O)c2ccco2)c(C)c1Sc1ccccc1,6.31 µM (active),
CC(=O)N1c2c(cc(Br)cc2S(=O)(=O)NCC2COc3ccccc3O2)CC1C (centres undefined),3.16 µM (active),
CCN(/C=N/c1sc2c(c1C#N)CCCCC2)CC,1.26 µM (active),
O=C1CCCN1c1ccc(S(=O)(=O)Oc2cccc(Cl)c2)cc1[N+](=O)[O-],0.501 µM (active),

SMILES,AC50,"activity, negative = inhibition"
CNCCNS(=O)(=O)c1cccc2cnccc12,inactive,
CCCCCCCCCCCCC(=O)N1CCCC[C@H]1CNC(=O)[C@@H](N)CCCCN,7.94 µM (active),
CNC(=O)c1sc(SC)cc1-c1ccc(Cl)cc1,0.0562 µM (active),
O=C(O)[C@@H]1[C@@H]2C[C@H]([C@@H](Br)[C@H]2N2C(=O)CCC2=O)[C@@H]1C(=O)O,,39.9% [at 11.4 µM]
COc1cc(-c2nnc(SCC3(c4ccccc4)OCCO3)o2)cc(OC)c1OC,1.12 µM (active),
O=C1CCCc2ccccc2N1Cc1ccccc1Cl,1 µM (active),
CCOc1ccc2ccccc2c1C(=O)N[C@@H]1C(=O)N2[C@@H]1SC(C)(C)[C@@H]2C(=O)O,inactive,
CC(=O)Nc1ccc(N2CCCCC2)c(C(=O)Nc2cccc(C)c2)c1,20 µM (active),
CN1C(=C2C(=O)OC(C)(C)OC2=O)Sc2ccccc21,1 µM (active),
CC(C)(C)NC[C@H](O)c1cc(O)cc(O)c1,inactive,
NCCCNCCCCNCCCN,7.94 µM (active),
COc1ccc(-c2csc(N3C(=N)SCC3=O)n2)cc1,inactive,
CN(C)C(=O)c1ccc(-c2cncnc2NCCN2CCOCC2)cc1,inactive,
Cc1ccc(CNC(=O)C2CCC(=O)N2C2CCCCC2)cc1 (centres undefined),3.16 µM (active),
O=C(Nc1cccc(F)c1)N1CC[C@@]2(CCCNC2)C1,inactive,
Cc1ccc(S(=O)(=O)N[C@H]2COC(=O)C/C=C\[C@@H](C)COC(=O)C/C=C\[C@@H]2C)cc1,,12.1% [at 11.4 µM]
FC(F)(F)c1nnc2c(Sc3ccccc3)nc3ccc(Cl)cc3n12,1.41 µM (active),
O=C(O)c1cc(C(=O)O)nc(C(=O)O)c1,,3.49% [at 11.4 µM]
Cc1ccccc1OCC(=O)N/N=C1\CCOc2c(C)cccc21,inactive,
COCCCNC(=O)C1CCN(S(=O)(=O)N(CC(C)C)CC(C)C)CC1,inactive,
CC(=O)Nc1ccc(NC(=O)CSc2nnc(-c3ccccc3)n2Cc2ccc3c(c2)OCO3)cc1,3.55 µM (active),
Cn1cc(C(=O)c2ccc(Cl)cc2Cl)cc1C(=O)O,inactive,
CCOc1ccc(OCc2ccc(C(=O)N3CCc4ccccc4C3)o2)cc1,5.62 µM (active),
COC(=O)[C@@H]1C[C@H]1[C@@H](NC(=O)c1ccccc1)c1ccccc1,1.26 µM (active),
O=C(NC1CCCCC1)C(c1cccs1)N(Cc1cccs1)C(=O)c1ccco1 (centres undefined),1.58 µM (active),
CN(Cc1ccco1)C(=O)C1CCC(=O)N1Cc1ccc(F)cc1 (centres undefined),17.8 µM (active),

SMILES,AC50,"activity, negative = inhibition"
CN(C)Cc1ccccc1-c1nccc(N(C)C)n1,inactive,
ON(CCc1ccncc1)Cc1ccccc1,0.316 µM (active),
CN(C(=O)c1c(O)c2ccccc2n(C)c1=O)c1ccccc1,inactive,
Cc1ccc(NC(=O)C(C)N2C(=O)C3C4CC(C(Br)C4Br)C3C2=O)cc1 (centres undefined),12.6 µM (active),
O=C(c1ccccc1)c1nn(-c2ccccc2)c(=O)cc1C(F)(F)F,1.58 µM (active),
Cc1ccc(S(=O)(=O)Oc2cc(S(=O)(=O)O)cc3cc(S(=O)(=O)O)cc(N)c23)cc1,,7.86% [at 11.4 µM]
Cc1noc(C)c1C(=O)N1CCC2(CCCN(c3ccncc3)C2)CC1,inactive,
CCCCCC1CCC(C(=O)NNC(=S)NCC)CC1 (centres undefined),17.8 µM (active),
CCOC(=O)C(=CNCC(=O)O)C(=O)OCC,inactive,
CCOC(=O)C(C)CC(C)C(=O)N1CCOCCN(C(=O)C(C)CC(C)C(=O)OCC)CCOCC1 (centres undefined),10 µM (active),
CCN=C(Nc1cccc(F)c1)SC1CC(=O)N(c2ccc(OC)cc2)C1=O (centres undefined),3.98 µM (active),
Cc1cccc(CNc2ncncc2-c2cccc(NS(C)(=O)=O)c2)c1,6.31 µM (active),
CN(C)CC[C@H](c1ccc(Cl)cc1)c1ccccn1,inactive,
O=C(c1csnn1)N1CCC2(CC1)CN(Cc1cc(C(F)(F)F)cc(C(F)(F)F)c1)C2,inactive,
COc1ccc(NC(=S)Nc2ccccc2)cc1,2 µM (active),
CN1CCN(c2ccnc(-c3ccoc3)n2)CC1,inactive,
CCOC(=O)COc1c(OC)cc(Cl)cc1C1Nc2ccccc2C(=O)N1c1cccc(C)c1 (centres undefined),1.41 µM (active),
CCCCN1CSC(=S)N(Cc2ccccc2)C1,1.26 µM (active),
CNCCC=C1c2ccccc2CCc2ccccc21,inactive,
Cc1ccnn2cc3c(=O)n(C)c(=O)n(C)c3c12,inactive,
FC(F)(F)c1cc(-c2ccco2)nc(NCCc2ccccc2)n1,1.78 µM (active),
CN1CCN(c2ncc3nc(-c4cc(F)cc(F)c4)c(=O)n(Cc4cccs4)c3n2)CC1,inactive,
COC(=O)c1sccc1-c1ccc(C(=O)Nc2cccnc2)o1,3.16 µM (active),
Cc1cc2cc(CNC(=O)CC(C)C)ccc2n1C,11.2 µM (active),
COc1ccc(CCn2c(=N)c(C(=O)NCc3ccco3)cc3c(=O)n4ccccc4nc32)cc1,11.2 µM (active),
Cc1ccc(SCCNC(=O)c2ccc(C)c(S(=O)(=O)Nc3ccccc3C)c2)cc1,2.51 µM (active),

SMILES,AC50,"activity, negative = inhibition"
COc1ccc(-c2nc3cnc(OC)nc3n(CCc3ccccc3)c2=O)cc1,inactive,
CN(CCO)c1cc(Sc2nc3ccccc3s2)c2nonc2c1[N+](=O)[O-],11.2 µM (active),
O=C(Oc1ccccc1)N1CCC2(CC1)CN(c1ccncc1)C2,7.94 µM (active),
CC[C@H](C)C(=O)O[C@H]1CCC=C2C=C[C@H](C)[C@H](CC[C@@H]3C[C@H](O)CC(=O)O3)[C@H]21,inactive,
C/C(CCN1CCc2nc(-c3ccccc3)c(-c3ccccc3)cc2C1)=N\OC[C@@H](O)COCc1ccco1,,-21.9% [at 11.4 µM]
CC1=C/C(=N/O)C([C@H]2C=C(C)CC(C)(C)[C@@H]2O)C(C)(C)C1 (some centres undefined),1.58 µM (active),
COc1cccc(-c2nc(N(C)C)c3ccccc3n2)c1,20 µM (active),
N#Cc1cccc(NC(=O)N2CC[C@@]3(CCCN(C(=O)c4ccco4)C3)C2)c1,inactive,
CC(C)CN1CCC2(CC1)CCN(C(=O)c1cccn1C)CC2,inactive,
Cc1nnsc1SCC(=O)O,inactive,
O=C(/C=C/c1ccco1)NC(=S)Nc1ccc(N2CCOCC2)c(Cl)c1,11.2 µM (active),
Cc1cc(C)nc(NS(=O)(=O)c2ccc(N)cc2)n1,inactive,
N#C/C(=C/N1CCOCC1)c1ccccc1,4.47 µM (active),
O=C1NCC2(CCN(CCc3ccccc3)CC2)O1,inactive,
CC(=O)NCCNc1ncnc2ccc(-c3c(C)noc3C)cc12,inactive,
N#Cc1ccc(CN2CCC3(CC2)CCN(S(=O)(=O)c2ccccc2)CC3)cc1,inactive,
CCC(=O)Nc1nnc(C(C)(C)C)s1,inactive,
O=C(c1ccc(F)cc1)C1CCN(CCn2c(=S)[nH]c3ccccc3c2=O)CC1,inactive,
CN1CCC2(CC1)CCN(S(=O)(=O)c1ccccc1)CC2,inactive,
CC(=O)Nc1ccc(NCN2C(=O)C3C4CCC(C4)C3C2=O)cc1 (centres undefined),inactive,
CN(C)CC/C=C1\c2ccccc2CSc2ccccc21,inactive,
CO[C@]1(C2=NCCN2)COc2ccccc2O1,inactive,
CC(=O)/C(=C\c1ccccc1F)C(=O)c1ccccc1,2 µM (active),
Cc1noc(C)c1C(=O)N1CCC2(CCN(Cc3ccncc3)CC2)CC1,inactive,
O=C(NNc1nc2ccccc2s1)c1ccccc1F,11.2 µM (active),
O=C(Nc1ccccc1C(=O)O)c1ccc2ccccc2n1,inactive,
